Screens as filed in PubChem.
KKLEB cytotox = cytotoxicity in KKLEB CF airway cells, primary screen, cytotoxicity control for CF NF-kB inhibitor project, cell-based, uHTS, fluorescence assay plates; hit rate 0.36% among 360,000; KKLEB CF airway cells viability, ATPlite luminescence, overnight; stronger effect = lower value; cells stimulated with P. aeruginosa culture filtrate; activity change (cytotoxicity), % at 5 µM;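 active means corrected activity change at or below -50% at 5 µM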
EWS-Fli inh = EWS/Fli-driven NR0B1 reporter inhibitors, primary screen, A673 cells, NR0B1 luciferase, luminescence, MLPCN library; viability-normalised; inhibition, % at 12.6 µM; hit rate 0.67% among 350,000; AID 651661, 2012;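 active means mean inhibition of at least 50% after viability correction, with every replicate also passing that limit; inconclusive means mean reaches 50% but only one of two replicates passes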;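 further: firefly luciferase signal divided by Alamar Blue viability fluorescence both relative to DMSO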
LGR2 inh = inhibitors of bursicon-induced LGR2 CRE-luciferase signal, primary screen, cell-based, HEK293, CRE-luciferase reporter, bursicon stimulation; Drosophila bursicon receptor LGR2 (rickets); bursicon-stimulated, 4 h; inhibition, % at 9.99 µM; hit rate 0.35% among 380,000; AID 720647, 2013;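 active means drop in luminescence signal, shown as inhibition above about 50% in the replicate tests, limit read from the data, passing the limit was not always enough; inconclusive means probably only some replicates passing the limit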;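 further: agonist challenge used bursicon conditioned medium at about half maximal strength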
PAX8 reporter = inhibitors of PAX8-driven TPO luciferase reporter, primary screen, RMG-I cells, single concentration; SteadyGlo, 24 h; inhibition, % at 12.6 µM; hit rate 1.2% among 360,000;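 active means mean replicate inhibition at least 60% with every replicate also reaching 60%; inconclusive means only one of the two criteria is met; inactive means mean below 60% and not all replicates reaching 60%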;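 further: luciferase light reporting Pax8 driven TPO promoter activity; plate controls were median of neutral control wells for no effect and mitoxantrone controls for full effect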
Shn3 3UTR inh = reduction of Shn3 3'UTR firefly luciferase signal, primary screen, Schnurri-3 inhibitor project, cell-based, Clone20 osteoblasts, set 2; Clone20 osteoblast Shn3 3'UTR firefly luciferase, 24 h; inhibition, % at 12.5 µM; hit rate 0.52% among 360,000;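 active means mean inhibition of at least 75% with every replicate also reaching 75%; inconclusive means mean inhibition at least 75% but some replicate below; inactive means mean inhibition below 75%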;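 further: 0% = median of neutral control wells and 100% = pilot-screen positive control compound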
CF NFkB block = inhibitors of PAF-induced NF-kB signaling, primary screen, cell-based, GFP fluorescence, uHTS; KKLEB NF-kB-GFP reporter, GFP fluorescence overnight; inhibition, % at 5 µM; hit rate 0.86% among 360,000; AID 588850, 2011;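 active means at least 50% inhibition at 5 µM, scaled per plate between neutral and stimulator controls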;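 further: PAF is a Pseudomonas aeruginosa culture filtrate used as stimulus; plate controls were PAF-stimulated DMSO wells for no effect and unstimulated DMSO wells for full effect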
* = called active by the depositor; ? = inconclusive; . = no result shown; ! = not confirmed by another sample. Sampled rows, rich in hits. Any-hit rate of the full collection: about 2%.

SMILES	KKLEB cytotox	EWS-Fli inh	LGR2 inh	PAX8 reporter	Shn3 3UTR inh	CF NFkB block
O=C(NC1CCCCCC1)C1c2ccccc2C(=O)N1Cc1cccs1 (stereo unspecified)	4.0	-4.9	17.7	91.3*	-8.6	-2.2
Clc1ccccc1OCc1nn2c(-c3ccncc3)nnc2s1	-12.4	.	.	.	9.4	14.5
COc1ccc(NC(=O)N(C)C[C@H]2Oc3ccc(NC(=O)NC4CCCCC4)cc3CC(=O)N([C@@H](C)CO)C[C@@H]2C)cc1	.	6.9	6.6	-10.3	.	.
CC1(c2ccccc2)CC(C)(C)N2C(=O)/C(=C3\SC(=S)NC3=O)c3cccc1c32 (stereo unspecified)	-24.6	.	9.8	-14.7	31.3	61.1*
COc1cccc(C#Cc2ccc([C@@H]3[C@@H](CO)N(C(=O)C4CCC4)[C@H]3C#N)cc2)c1	.	3.2	99.9*	70.1*	.	.
Cc1noc(C)c1S(=O)(=O)Nc1ccc2c(c1)C(=O)N([C@H](C)CO)C[C@@H](C)[C@H](CN(C)C(=O)Nc1ccc(C(F)(F)F)cc1)OCCCC[C@@H](C)O2	.	11.6	11.9	86.6*	.	.
COc1ccccc1-c1cn(CC[C@H]2CC[C@@H](NC(=O)c3ccccc3F)[C@H](CO)O2)nn1	.	12.7	-12.5	30.3	.	.
C[C@@H]1CCCCO[C@H](CN(C)Cc2ccccc2)[C@@H](C)CN([C@H](C)CO)C(=O)c2cc(NC(=O)c3ccccc3)ccc2O1	-1.1	13.2	8.2	1.3	89.9*	-8.3
CCCCC(=O)NC(c1cccs1)c1cc(Cl)c2cccnc2c1O (stereo unspecified)	-14.9	38.9	32.1	?	24.4	3.7
COc1cccc(CNc2ncnc3ccc(-c4c(C)noc4C)cc23)c1	-32.9	49.2	-8.4	-82.6	45.3	11.0
N#CCC(=O)Nc1nc(-c2ccc3c(c2)OCCO3)cs1	0.0	-47.8	-27.2	-84.0	2.9	-5.1
Cc1cccc(/C=N/NC(=O)c2ccc3c(c2)OCCO3)c1O	-28.3	33.8	68.1*	37.9	79.8	-10.2
COCCn1c(C)cc(C(=O)CSc2nnnn2C2CCCC2)c1C	-5.6	81.8*	79.9*	38.6	34.2	-13.5
COc1ccc(C(NC(C)=O)c2cc(Cl)c3cccnc3c2O)cc1 (stereo unspecified)	-1.0	8.9	21.5	43.7	89.6*	-4.3
CCOC(=O)C1CCN(C(=O)C(C)N(c2ccc(Oc3ccccc3)cc2)S(C)(=O)=O)CC1 (stereo unspecified)	-1.2	-4.8	16.5	-0.8	87.1*	0.2
Cc1ccc(C(=O)NCC(=O)Nc2ccc3c(c2)CCC3)cc1	-2.1	-42.6	-65.2	.	-49.3	-10.7
Cc1ccc(S(=O)(=O)Nc2ccc3c(c2)C(=O)N([C@H](C)CO)C[C@H](C)[C@H](CN(C)S(=O)(=O)c2ccc(C)cc2)OCCCC[C@H](C)O3)cc1	.	10.9	34.0	63.1*	.	.
CC(=O)Oc1ccc2ccccc2c1C(NC(=O)Cc1ccccc1)c1ccc(Cl)cc1 (stereo unspecified)	10.0	.	.	84.7*	7.2	19.3
C[C@@H]1CN([C@H](C)CO)C(=O)c2cccc(NS(=O)(=O)c3cccs3)c2O[C@@H]1CN(C)S(=O)(=O)c1ccc(Cl)cc1	.	-0.4	6.2	-12.0	.	.
Cc1cc(C)nc(Nc2nc(C(N)Cc3ccc(C(F)(F)F)cc3)cs2)n1 (stereo unspecified)	-2.3	20.8	3.8	9.1	28.5	-5.2
OCCN(CCO)c1cc2c3ccccc3ccc2c2ccccc12	-7.9	-12.7	84.9*	8.5	0.2	-13.5
C[C@]12C=CC(=O)C=C1CC[C@@H]1C2C(O)C[C@@]2(C)C1CC[C@]2(O)C(=O)COC(=O)CCC(=O)NC(CC(=O)O)C(=O)O (stereo partly specified)	43.7	6.4	6.5	13.6	-7.2	76.9*
O=C(Nc1nc(-c2ccccn2)cs1)c1ccccc1-n1cnnn1	-16.2	-2.6	-19.0	59.2	94.6*	15.2
C[C@H](CO)N1C[C@H](C)[C@H](CN(C)Cc2ccc3cccnc3c2)OCc2cnnn2CCCC1=O	.	10.2	13.0	8.2	.	.
O=C(Nc1cccc(Br)c1)c1ccc2c(c1)SC1=NS(=O)(=O)CCN12	2.6	27.6	11.8	88.3*	40.6	-25.4
SMILES	KKLEB cytotox	EWS-Fli inh	LGR2 inh	PAX8 reporter	Shn3 3UTR inh	CF NFkB block
COc1ccccc1-n1c(-c2ccccc2)c[n+]2c1CCc1ccccc1-2	-0.9	25.6	34.5	88.4*	90.3*!	-13.6
CC1(C)C[C@H](O)[C@]2(CO)[C@H](O)C[C@]3(C)C(=CCC4[C@@]5(C)CC[C@H](O)C(C)(C)C5CC[C@]43C)[C@@H]2C1 (stereo partly specified)	-65.4*	17.6	12.5	14.1	34.9	69.1*
O=C(Nc1nc(-c2ccccn2)cs1)c1cc(Cl)ccc1[N+](=O)[O-]	-2.4	-2.8	-6.2	80.5*	97.0*	-43.6
O=C(N/N=C/c1ccc(F)cc1)c1cc(-c2ccccn2)nc2ccccc12	-8.0	-0.7	5.7	6.1	-7.9	-10.7
CS(=O)(=O)c1ccc2nc(NC(=O)Cc3ccccc3)sc2c1	-10.0	-10.8	.	-18.4	-14.3	-12.8
COCC(=O)Nc1ccc2c(c1)OC[C@@H](C)N(Cc1ccccc1)C[C@@H](C)[C@@H](OC)CN(C)C2=O	.	1.6	-3.2	.	.	.
C[C@H]1CN([C@@H](C)CO)S(=O)(=O)c2ccc(C#CC3CCCC3)cc2O[C@@H]1CN(C)Cc1cccnc1	.	19.2	8.7	98.0*	.	.
Cc1nc(Nc2nc(CSc3ccc(Cl)cc3)cc(=O)[nH]2)nc2ccccc12	2.1	.	-4.7	-7.3	-13.1	-0.8
CC(=O)c1cccc(NC(=O)c2cnn3ccccc23)c1	-0.6	-61.8	-18.5	-110.7	-62.3	9.5
COc1ccccc1-n1cc([C@@H]2C[C@H]3CN(c4ccccc4)C(=O)[C@]34CCCN24)cn1	-56.2*	-13.5	24.8	97.8*	97.5*	85.8*
COc1ccc(CN(C)C[C@@H]2Oc3ccc(NC(=O)Nc4ccc(C(F)(F)F)cc4)cc3C(=O)N([C@@H](C)CO)C[C@H]2C)cc1	.	4.3	6.7	.	.	.
CCNC(=O)C[C@H]1CC[C@H]2[C@@H](COc3ccc(NC(=O)c4ccccc4Cl)cc3C(=O)N2C)O1	.	-0.9	.	-17.2	.	.
CC(C)NC(=O)N(C)C[C@@H]1Oc2c(NC(=O)NC3CCCCC3)cccc2C(=O)N([C@@H](C)CO)C[C@@H]1C	.	0.9	4.7	.	.	.
C[C@H]1CN([C@@H](C)CO)C(=O)c2cccc(NS(=O)(=O)c3ccc(Cl)cc3)c2O[C@@H]1CN(C)C(=O)Nc1ccc(F)cc1	.	1.0	9.1	7.3	.	.
O=C1C=C(c2c(O)ccc3ccccc23)c2ccccc2C1=O	-35.7	56.6*	95.0*	82.8*	96.1*	88.4*
Cc1ccc(COc2ccccc2-c2cc(C(=O)N/N=C/c3cccnc3)[nH]n2)cc1	-4.7	58.1*	5.6	17.1	-3.0	-13.7
CO[C@H]1CN(C)C(=O)c2ccc(NC(=O)Nc3c(C)noc3C)cc2OC[C@H](C)N(CC2CC2)C[C@H]1C	.	5.0	2.3	-22.6	.	.
COc1ccc(NC(=O)Nc2cccc3c2O[C@@H](CN(C)Cc2ccccc2)[C@@H](C)CN([C@H](C)CO)C3=O)cc1	.	-2.2	2.4	.	.	.
